Bioassay records from PubChem BioAssay.
Rows were chosen to be rich in hits. Some 2.8% of all compounds tested hit in one or more screens of this group.
Peg3 prom inh: inhibitors of Peg3 promoter. HeLa PEG-Prom luciferase reporter, luminescence, overnight. inhibition, % at 20 µM. 360,000 tested, 1.7% active. AID 588405;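 active = inhibition of at least 50% at 20 µM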
Shn3 3UTR inh: inhibitors of Schnurri-3 3'UTR reporter in osteoblasts; Clone20 osteoblast Shn3 3'UTR firefly luciferase, 24 h; 360,000 tested, 0.52% active; inhibition, % at 12.5 µM;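 active = mean inhibition of at least 75% with every replicate also reaching 75%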
MITF TRPM1 inh: reduces MITF-dependent TRPM1 promoter luciferase signal; AID 488899; inhibition, % at 12.5 µM; 330,000 tested, 0.83% active; SK-MEL-5 TRPM1 promoter luciferase, 24 h;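 active = mean inhibition across replicates of 60% or more, whatever share of single replicates reaches that level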
CF NFkB block: blocks PAF-induced NF-kB reporter in cystic fibrosis cells; inhibition, % at 5 µM; 360,000 tested, 0.86% active; KKLEB NF-kB-GFP reporter, GFP fluorescence overnight;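 active = at least 50% inhibition at 5 µM, scaled per plate between neutral and stimulator controls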;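 also: PAF is a Pseudomonas aeruginosa culture filtrate used as stimulus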
HIF-2a block: inhibitors of HIF-2a; 786-0 RCC cells HIF-2a reporter, luciferase luminescence, overnight; inhibition, % at 18.8 µM; 360,000 tested, 0.72% active;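 active = inhibition of the luminescence signal of 40% or more relative to plate controls, in a single-dose primary screen at 18.75 µM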
KKLEB cytotox: counter-screen for CF NF-kB inhibitors: cytotoxicity | KKLEB CF airway cells viability, ATPlite luminescence, overnight; stronger effect = lower value; cells stimulated with P. aeruginosa culture filtrate | activity change (cytotoxicity), % at 5 µM | 360,000 tested, 0.36% active;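 active = corrected activity change at or below -50% at 5 µM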
A number is an active result; i = inactive; nt = no result shown.

SMILES	Peg3 prom inh	Shn3 3UTR inh	MITF TRPM1 inh	CF NFkB block	HIF-2a block	KKLEB cytotox
Cc1nn(C(=O)c2nn(C)cc2[N+](=O)[O-])c(C)c1Br	i	i	i	i	i	i
COc1ccc(C(=O)NN2CCOCC2)cc1	i	i	i	i	i	i
Cc1nc2c(-c3ccccc3)c(C)[nH]n2c(=O)c1Cc1ccccc1	i	i	i	i	i	i
OCc1cn(-c2ccccc2)nc1-c1ccc(-c2nn(-c3ccccc3)cc2CO)cc1	i	i	i	i	i	i
COc1ccc(CN2CCNC(=O)C2CC(=O)N(C)CCC2CCOCC2)c(OC)c1 (stereo not given)	i	i	i	i	i	i
Cc1cc(C)n(-c2nc(SCCN(C)C)c3c4c(sc3n2)CCCC4)n1	82.6	i	i	i	i	i
COC(=O)C1=C(C(=O)OC)[C@@H]2N(C)c3ccc(OC)cc3[C@@]23C[C@@H](C(=O)OC)N(C(=O)c2ccc(Br)cc2)C3=N1	79	i	i	55	i	i
O=c1cccccc1NCc1ccccc1	i	i	i	i	i	i
CC1CN(c2ccc([N+](=O)[O-])c(NCCOc3ccc(Cl)cc3)c2)CC(C)N1 (stereo not given)	77	i	i	i	i	i
CCC(=O)NC(c1cccs1)c1ccc2cccnc2c1O (stereo not given)	i	i	76	i	i	i
CCOc1cc(/C=C2/NC(=S)NC2=O)ccc1OCc1ccc([N+](=O)[O-])cc1	51	i	63	i	i	i
CC(CNC(=O)c1cc(COc2ccc3ncccc3c2)on1)c1ccccc1 (stereo not given)	i	88.3	i	i	i	i
C=CCn1c(SCC(=O)c2ccccc2)nnc1-c1ccc2c(c1)OCO2	i	i	i	i	i	i
O=C(C(Br)=Cc1ccccc1)c1ccccc1	107.9	96.6	94.1	94.2	85.5	i
CC(C)(C)c1ccc(C(=O)NNC(=O)c2cccc(Br)c2)cc1	i	i	i	i	i	i
CC(N)c1csc(Nc2ccc(C(=O)c3ccccc3)cc2)n1 (stereo not given)	i	i	nt	i	i	i
Cc1cc(C)n(-c2nc(SCC(=O)O)c3c4c(sc3n2)COC(C)(C)C4)n1	i	i	i	i	i	i
OCCN(CCO)CC(O)COc1ccc(C23CC4CC(CC(C4)C2)C3)cc1 (stereo not given)	i	i	i	i	89	i
CN(CC#CC1(O)c2ccccc2-c2ccccc21)Cc1ccccc1	i	i	i	i	i	i
COc1ccc2nc(Cl)cc(Cl)c2c1	i	i	i	i	i	i
CCOC(=O)N1CCN(C(=O)C[C@@H]2C[C@@]3(C(=O)OC)CCCCC=C3N(CCc3ccc(OC)c(OC)c3)C2=O)CC1	nt	nt	nt	nt	i	nt
CCN(CC)C(=O)[C@H]1C[C@H](CC(=O)NCc2cccc(C(F)(F)F)c2)C(=O)N2CCc3c([nH]c4cc(-c5ccco5)ccc34)[C@]12C	85	i	i	i	i	i
O=C(Nc1ccccc1O)c1ccc2c(c1)C(=O)N(Cc1ccco1)C2=O	64	i	i	i	i	i
C=C(C)c1cccc(C(C)(C)NC(=O)N2CCN(c3ccc(OC)cc3)CC2)c1	i	i	i	i	i	i
COc1cc(Cl)c(C)cc1NC(=O)c1ccccc1NC(=O)CN1CCN(c2ccccn2)CC1	91	i	nt	i	i	i
SMILES	Peg3 prom inh	Shn3 3UTR inh	MITF TRPM1 inh	CF NFkB block	HIF-2a block	KKLEB cytotox
CC(=O)c1cn(CCOc2cc(C)ccc2C)c2ccccc12	i	90	i	i	i	i
CCC(=O)c1cn(CC(=O)Nc2cccc(C)c2C)c2ccccc12	i	i	i	i	i	i
CC(=O)c1c(C)[nH]c(C(=O)COc2ccc3ccc(=O)oc3c2)c1C	68	i	i	i	i	i
O=C(COc1ccccc1/C=C1\SC(=S)NC1=O)Nc1ccc(F)cc1	i	i	i	52	i	i
Cc1ccccc1NC(=O)c1cccc(C(=O)Nc2ccccc2C)n1	i	i	i	i	i	i
Cc1c(C)n(CCCN(C)C)c2ncnc(NC3CCCCC3)c12	i	i	i	i	i	i
O=C(NNC(=O)c1ccccc1OCc1ccc(F)cc1)c1ccccc1O	i	i	i	i	i	i
CC(C)(C)c1ccc(C(=O)Nc2ccc(O)c3c(=O)cc(-c4cccc(Cl)c4)oc23)cc1	i	i	i	i	i	i
CCC(=O)N(C1=C(NC)C(=O)c2ccccc2C1=O)C(C)C	i	i	i	i	i	i
O=c1cc(-c2ccncc2)oc2c1ccc1ccccc12	79.5	i	i	i	i	i
